{"source": "the supplement of paper PMC6897291", "system": "RIVA", "experiment": "growth inhibition by drug plus 177Lu-lilotomab satetraxetan (1 - RLU/untreated control) (fraction); higher = stronger inhibition", "settings": "177Lu-lilotomab satetraxetan 0.5 ug/ml", "protocol": "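RIVA (RI-1) ABC-DLBCL cells were pretreated or not for 18 h with 0.5 ug/ml 177Lu-lilotomab satetraxetan (600 MBq/mg), washed and seeded (3000 cells/well) on 384-well plates pre-printed with the Selleck Cambridge Cancer Compound library. Viability was read by RealTime-Glo luminescence on days 3-6 after seeding. Effect = 1 - RLU/mean RLU of the 48 untreated no-drug control wells per plate; Bliss score = (M-E)/(1-Fa).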", "data": [{"compound": "O=P1(N(CCCl)CCCl)NCCCO1", "note": "(stereo not given) [Cyclophosphamide monohydrate]", "values": [{"measurement": "growth inhibition by drug plus 177Lu-lilotomab satetraxetan", "setting": "10 nM, time (day): 3", "value": 0.338}, {"measurement": "growth inhibition by drug plus 177Lu-lilotomab satetraxetan", "setting": "10 nM, time (day): 4", "value": 0.47}, {"measurement": "growth inhibition by drug plus 177Lu-lilotomab satetraxetan", "setting": "10 nM, time (day): 5", "value": 0.502}, {"measurement": "growth inhibition by drug plus 177Lu-lilotomab satetraxetan", "setting": "10 nM, time (day): 6", "value": 0.506}, {"measurement": "growth inhibition by drug plus 177Lu-lilotomab satetraxetan", "setting": "100 nM, time (day): 3", "value": 0.305}, {"measurement": "growth inhibition by drug plus 177Lu-lilotomab satetraxetan", "setting": "100 nM, time (day): 4", "value": 0.403}, {"measurement": "growth inhibition by drug plus 177Lu-lilotomab satetraxetan", "setting": "100 nM, time (day): 5", "value": 0.426}, {"measurement": "growth inhibition by drug plus 177Lu-lilotomab satetraxetan", "setting": "100 nM, time (day): 6", "value": 0.394}]}, {"compound": "C[C@]12CCC(=O)C(O)=C1CC[C@@H]1[C@@H]2CC[C@]2(C)C(=O)CC[C@@H]12", "note": "[Formestane]", "values": [{"measurement": "growth inhibition by drug plus 177Lu-lilotomab satetraxetan", "setting": "10 nM, time (day): 3", "value": 0.476}, {"measurement": "growth inhibition by drug plus 177Lu-lilotomab satetraxetan", "setting": "10 nM, time (day): 4", "value": 0.532}, {"measurement": "growth inhibition by drug plus 177Lu-lilotomab satetraxetan", "setting": "10 nM, time (day): 5", "value": 0.553}, {"measurement": "growth inhibition by drug plus 177Lu-lilotomab satetraxetan", "setting": "10 nM, time (day): 6", "value": 0.549}, {"measurement": "growth inhibition by drug plus 177Lu-lilotomab satetraxetan", "setting": "100 nM, time (day): 3", "value": 0.447}, {"measurement": "growth inhibition by drug plus 177Lu-lilotomab satetraxetan", "setting": "100 nM, time (day): 4", "value": 0.508}, {"measurement": "growth inhibition by drug plus 177Lu-lilotomab satetraxetan", "setting": "100 nM, time (day): 5", "value": 0.53}, {"measurement": "growth inhibition by drug plus 177Lu-lilotomab satetraxetan", "setting": "100 nM, time (day): 6", "value": 0.533}]}, {"compound": "CCC1(c2ccc(N)cc2)CCC(=O)NC1=O", "note": "(stereo not given) [Aminoglutethimide (Cytadren)]", "values": [{"measurement": "growth inhibition by drug plus 177Lu-lilotomab satetraxetan", "setting": "10 nM, time (day): 3", "value": 0.446}, {"measurement": "growth inhibition by drug plus 177Lu-lilotomab satetraxetan", "setting": "10 nM, time (day): 4", "value": 0.523}, {"measurement": "growth inhibition by drug plus 177Lu-lilotomab satetraxetan", "setting": "10 nM, time (day): 5", "value": 0.538}, {"measurement": "growth inhibition by drug plus 177Lu-lilotomab satetraxetan", "setting": "10 nM, time (day): 6", "value": 0.547}, {"measurement": "growth inhibition by drug plus 177Lu-lilotomab satetraxetan", "setting": "100 nM, time (day): 3", "value": 0.226}, {"measurement": "growth inhibition by drug plus 177Lu-lilotomab satetraxetan", "setting": "100 nM, time (day): 4", "value": 0.376}, {"measurement": "growth inhibition by drug plus 177Lu-lilotomab satetraxetan", "setting": "100 nM, time (day): 5", "value": 0.379}, {"measurement": "growth inhibition by drug plus 177Lu-lilotomab satetraxetan", "setting": "100 nM, time (day): 6", "value": 0.408}]}, {"compound": "Cc1ccccc1-n1c(Cn2cnc3c(N)ncnc32)nc2cccc(C)c2c1=O", "values": [{"measurement": "growth inhibition by drug plus 177Lu-lilotomab satetraxetan", "setting": "10 nM, time (day): 3", "value": 0.471}, {"measurement": "growth inhibition by drug plus 177Lu-lilotomab satetraxetan", "setting": "10 nM, time (day): 4", "value": 0.529}, {"measurement": "growth inhibition by drug plus 177Lu-lilotomab satetraxetan", "setting": "10 nM, time (day): 5", "value": 0.546}, {"measurement": "growth inhibition by drug plus 177Lu-lilotomab satetraxetan", "setting": "10 nM, time (day): 6", "value": 0.556}, {"measurement": "growth inhibition by drug plus 177Lu-lilotomab satetraxetan", "setting": "100 nM, time (day): 3", "value": 0.375}, {"measurement": "growth inhibition by drug plus 177Lu-lilotomab satetraxetan", "setting": "100 nM, time (day): 4", "value": 0.45}, {"measurement": "growth inhibition by drug plus 177Lu-lilotomab satetraxetan", "setting": "100 nM, time (day): 5", "value": 0.472}, {"measurement": "growth inhibition by drug plus 177Lu-lilotomab satetraxetan", "setting": "100 nM, time (day): 6", "value": 0.479}]}, {"compound": "N[C@@H](Cc1ccc(N(CCCl)CCCl)cc1)C(=O)O", "note": "[Melphalan]", "values": [{"measurement": "growth inhibition by drug plus 177Lu-lilotomab satetraxetan", "setting": "10 nM, time (day): 3", "value": 0.357}, {"measurement": "growth inhibition by drug plus 177Lu-lilotomab satetraxetan", "setting": "10 nM, time (day): 4", "value": 0.502}, {"measurement": "growth inhibition by drug plus 177Lu-lilotomab satetraxetan", "setting": "10 nM, time (day): 5", "value": 0.516}, {"measurement": "growth inhibition by drug plus 177Lu-lilotomab satetraxetan", "setting": "10 nM, time (day): 6", "value": 0.527}, {"measurement": "growth inhibition by drug plus 177Lu-lilotomab satetraxetan", "setting": "100 nM, time (day): 3", "value": 0.365}, {"measurement": "growth inhibition by drug plus 177Lu-lilotomab satetraxetan", "setting": "100 nM, time (day): 4", "value": 0.48}, {"measurement": "growth inhibition by drug plus 177Lu-lilotomab satetraxetan", "setting": "100 nM, time (day): 5", "value": 0.492}, {"measurement": "growth inhibition by drug plus 177Lu-lilotomab satetraxetan", "setting": "100 nM, time (day): 6", "value": 0.494}]}]}
